G9a block = qHTS Assay for Inhibitors of Histone Lysine Methyltransferase G9a | Histone-lysine N-methyltransferase EHMT2 (Homo sapiens), Q96KQ7 | G9a H3K9 monomethylation, AlphaScreen, 2 h | Potency, µM (series often up to 102 µM), for inactives: top-dose activity, negative = inhibition, most hits filed as inhibitors | actives 8.8% (n = 350,000); further: potency means the concentration at half of the fitted maximal effect; on the % scale 0 is the no-effect control and ±100 the full control effect; nearly all actives have a fitted effect of over 75% in size
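Signal arises when biotinylated H3K9 peptide, once monomethylated, bridges streptavidin donor and antibody-captured acceptor beads. Enzyme at 20 nM was preincubated 15 min with test compounds; peptide 500 nM and SAM 20 uM then reacted for 2 h.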
BAZ2B inh = qHTS Assay for Inhibitors of BAZ2B. Bromodomain adjacent to zinc finger domain protein 2B (Homo sapiens), Q9UIF8. AlphaScreen BAZ2B-H3K14Ac peptide displacement. Potency, µM (top dose mostly 114 µM), for inactives: at the highest dose activity change, negative = inhibition, actives largely listed as inhibitors. actives 4.4% (n = 360,000); further: potency means the concentration at half of the fitted maximal effect; on the % scale 0 is the no-effect control and ±100 the full control effect; nearly all actives have a fitted effect of over 60% in size
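Multi-concentration screen (max 110 uM) measuring displacement of acetylated histone H3 peptide from BAZ2B by AlphaScreen, using 50 nM protein, 50 nM peptide and 10 ug/mL streptavidin donor plus Ni-chelate acceptor beads.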
L3MBTL1 inh-1 = qHTS Assay for the Inhibitors of L3MBTL1; Potency, µM (doses to about 57.1 µM), inactives show at the highest dose activity, negative = inhibition, actives largely listed as inhibitors; actives 0.66% (n = 230,000); AlphaScreen L3MBTL1–H3K9me1 peptide binding; Lethal(3)malignant brain tumor-like protein 1 (Homo sapiens), Q9Y468; further: potency means the concentration at half of the fitted maximal effect; on the % scale 0 is the no-effect control and ±100 the full control effect; nearly all actives have a fitted effect of over 60% in size
Target sequence (Q9Y468 whole entry, looked up): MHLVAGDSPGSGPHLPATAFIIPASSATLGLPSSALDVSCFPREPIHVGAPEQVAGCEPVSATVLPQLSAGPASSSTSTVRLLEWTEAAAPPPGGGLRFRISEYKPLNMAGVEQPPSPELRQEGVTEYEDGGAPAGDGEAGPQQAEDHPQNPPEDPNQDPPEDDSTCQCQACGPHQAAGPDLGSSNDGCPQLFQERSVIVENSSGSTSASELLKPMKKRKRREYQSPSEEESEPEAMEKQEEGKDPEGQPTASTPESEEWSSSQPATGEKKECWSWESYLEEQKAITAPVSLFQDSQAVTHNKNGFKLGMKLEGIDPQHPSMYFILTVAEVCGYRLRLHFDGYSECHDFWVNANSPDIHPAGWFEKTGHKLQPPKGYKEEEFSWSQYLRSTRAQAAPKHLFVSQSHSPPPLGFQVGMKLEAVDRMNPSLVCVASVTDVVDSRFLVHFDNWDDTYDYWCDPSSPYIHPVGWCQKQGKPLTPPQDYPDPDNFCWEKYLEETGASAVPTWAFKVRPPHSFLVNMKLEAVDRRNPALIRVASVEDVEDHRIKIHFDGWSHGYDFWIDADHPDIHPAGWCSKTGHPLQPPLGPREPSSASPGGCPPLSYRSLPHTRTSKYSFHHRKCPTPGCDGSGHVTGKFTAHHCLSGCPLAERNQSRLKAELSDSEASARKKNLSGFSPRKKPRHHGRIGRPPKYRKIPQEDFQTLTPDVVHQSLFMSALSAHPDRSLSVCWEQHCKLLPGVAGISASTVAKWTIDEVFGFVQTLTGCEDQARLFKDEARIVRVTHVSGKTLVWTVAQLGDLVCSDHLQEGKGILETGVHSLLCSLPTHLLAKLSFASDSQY
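L3MBTL1 (50 nM) pre-complexed 30 min with biotinylated H3(1-15)K9me1 peptide (75 nM), then compounds added for 30 min at room temperature; AlphaScreen streptavidin donor/nickel chelate acceptor beads (10 ug/mL final) read after 30 min dark incubation.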
JMJD2A Tudor = qHTS Assay for Inhibitors of JMJD2A-Tudor Domain; AlphaScreen JMJD2A-Tudor / H3K4me3 peptide binding; AID 504339, 2011; Lysine-specific demethylase 4A (Homo sapiens), O75164; actives 4.4% (n = 390,000); Potency, µM (titrated, usually from 114 µM), for inactives: at the top dose activity change, negative = inhibition, hits mostly inhibitors; further: potency means the concentration at half of the fitted maximal effect; on the % scale 0 is the no-effect control and ±100 the full control effect; nearly all actives have a fitted effect of over 50% in size
HP1b binding inh = HTS for Inhibitors of HP1-beta Chromodomain Interactions with Methylated Histone Tails; Potency, µM (titrated, usually from 114 µM), inactives show top-dose activity change, negative = inhibition, actives largely listed as inhibitors; AID 540317, 2011; Chromobox protein homolog 1 (Homo sapiens), P83916; actives 0.56% (n = 390,000); AlphaScreen HP1-beta / biotin-H3K9me3 peptide binding; further: potency means the concentration at half of the fitted maximal effect; nearly all actives have a fitted effect of over 70% in size
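AlphaScreen: HP1-beta (50 nM) preformed 30 min with biotin-H3(1-18)K9me3 peptide (50 nM) in PBS pH 7.4, 0.01% Tween-20. Compound added for 30 min at RT, then streptavidin donor/nickel chelate acceptor beads (10 ug/mL) for 30 min.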
L3MBTL1 inh-2 = qHTS Assay for the Inhibitors of L3MBTL1: Hit Validation; shares compounds with L3MBTL1 inh-1; L3MBTL1 methyl-lysine binding inhibition, biochemical qHTS; Potency, µM, usual class: inhibitors; actives 91% (n = 500); AID 540279, 2011; further: potency means the concentration at half of the fitted maximal effect; nearly all actives have a fitted effect of over 70% in size
AlphaScreen ctr2 = qHTS Assay for the Inhibitors of L3MBTL1: Hit Validationin AlphaScreen Counterscreen. shares compounds with L3MBTL1 inh-1. AlphaScreen counterscreen, signal inhibition. Potency, µM (doses to about 57.1 µM), inactives show at the highest dose activity change, negative = inhibition, usual class: inhibitors. 500 tested, under 10 active. AID 602224, 2012; further: potency means the concentration at half of the fitted maximal effect; 0% is about no effect
ME-1 prolif = qHTS Assay for Compounds Blocking the Interaction Between CBF-beta and RUNX1 for the Treatment of Acute Myeloid Leukemia: ME-1 cellular proliferation; shares compounds with BAZ2B inh; ME-1 cell proliferation, ATP luminescence, 48 h; Potency, µM (series often up to 56.1 µM), for the others: at the top dose activity change, negative = inhibition, most hits filed as inhibitors; actives 20% (n = 140)
An asterisk follows results filed as active; ? = inconclusive; . = not tested or not shown; [ ] = remark or other dose. Compounds with a hit are over-represented: about 11% of the library has one in this group of screens. The call rests on the fitted dose curve; in most records, active means well fitted curve in the direction sought with a large enough effect; inconclusive means small, poorly fitted or top-dose-only effect, or another doubt; inactive means no such curve, though single readings can be large; an effect the other way counts as inactive or inconclusive.

SMILES	G9a block	BAZ2B inh	L3MBTL1 inh-1	JMJD2A Tudor	HP1b binding inh	ME-1 prolif	others
O=C(NC(=S)Nc1cccc([N+](=O)[O-])c1)c1ccccc1	-16%[59 µM]	-24%	-12%	-11%	17%	.
COc1ccc(-c2noc(CSc3nnc(-c4ccc(Cl)cc4)n3C)n2)cc1OC	-14%[59 µM]	-16%	.	-24%	34%	.
CCc1cccc(NC(=O)CCCCCC2NC(=O)NC2C)c1 (stereo not drawn)	1.3µM*	0.79µM*	.	0.32µM*	0.79µM*	-16%
Cc1cc(O)c(C=O)c2c1C(=O)Oc1c(COC(=O)/C=C/C(=O)O)c(O)c(C(=O)O)c(C)c1O2	?	.	.	.	.	10%
O=C(O)c1c2c(nc3ccccc13)/C(=C/c1ccc(O)cc1)CC2	22µM*	40µM*	4µM*	56µM*	-20%	.	L3MBTL1 inh-2=1.5*;AlphaScreen ctr2=2%
O=C(NCC1(c2ccccc2)CCCC1)C(=O)Nc1cccc(Br)c1	-2%[59 µM]	4%	.	12%	45%	.
O=[N+]([O-])c1cc2c(cc1/C=N/n1c(-c3ccccn3)n[nH]c1=S)OCO2	0.79µM*	7.1µM*	?	4µM*	?	?
COc1cccc2c1NC(C(=O)O)C1CC=CC21 (stereo not drawn)	2.5µM*	3.5µM*	1.3µM*	8.9µM*	20µM*	?
Cc1ccccc1CNC(=O)CCCn1c(=O)c2cccn2c2ccccc21	10%[59 µM]	15%	.	-12%	60%	.
CCOC(=O)C1CCN(C(=O)C2CCCN(S(=O)(=O)c3ccc(OCC)c(Cl)c3)C2)CC1 (stereo not drawn)	-9%[0.501 µM]	2%	-15%	-14%	44%	.
CO/N=C1\CN(c2nc3c(cc2F)c(=O)c(C(=O)O)cn3C2CC2)CC1CN (stereo not drawn)	-7%[2.33 µM]	.	.	.	.	?
Cc1ccc(Cl)cc1NC(=S)N(CCN(C)C)C(C)c1ccccn1 (stereo not drawn)	-26%	.	.	-2%	21%	-7%[25.6 µM]
Cc1cccc(NC(=S)N(CCN(C)C)C(C)c2ccccn2)c1 (stereo not drawn)	22%[12.7 µM]	56µM*	.	-10%	25%	-8%[25.6 µM]
Cn1cc(-c2nc3cnc(Oc4ccccc4)nc3n(CCC#N)c2=O)c2ccccc21	-1%[12.7 µM]	.	.	.	.	.
Brc1ccc(Cn2c(-c3ccc(Br)o3)nc3ccccc32)o1	40µM*	13µM*	-29%	-21%	-8%	?
COc1ccc(OC)c(CNC(=O)c2ccc(C)c(NC(=O)c3nsc4ccccc34)c2)c1	-22%[59 µM]	2%	.	-16%	20%[57 µM]	.
COc1cccc2c1C(=O)c1c(O)c3c(c(O)c1C2=O)C[C@@](O)(C(C)=O)C[C@@H]3O[C@H]1C[C@H](N)[C@H](O)[C@H](C)O1	35µM*	35µM*	-20%	?	-16%	0.25µM*
O=c1cc2c(=O)oc3cc(O)c(O)oc3c2c(O)c1O	.	1.8µM*	0.32µM*	1.4µM*	1.6µM*	-15%	L3MBTL1 inh-2=0.17*;AlphaScreen ctr2=?
COC(=O)c1ccccc1NC(=O)c1noc2c1CCC2	45µM*	50µM*	28µM*	50µM*	?	.	L3MBTL1 inh-2=9.5*;AlphaScreen ctr2=4%
O=C(/C=C/c1ccc(O)c(O)c1)OC1C(O)CC(OC(=O)/C=C/c2ccc(O)c(O)c2)(C(=O)O)CC1O (stereo not drawn)	32µM*	-10%	1µM*	22µM*	30%	.	L3MBTL1 inh-2=0.075*;AlphaScreen ctr2=7%
COc1ccc(CNc2ncnc3ccc(-c4c(C)noc4C)cc23)cc1	.	.	.	-31%	.	.
CC1CCCC(C)N1C(=O)COC(=O)CSc1ccc([N+](=O)[O-])cc1 (stereo not drawn)	?	-37%	-4%	-27%	-23%	.
Cc1cc(NC(=O)C(Cl)Cl)cc2c1OCO2	.	.	.	-3%	11%	.
O=C(O)c1cc(O)c2c(c1)[C@H]([C@H]1c3cc(C(=O)O)cc(O)c3C(=O)c3c(O[C@@H]4OC(CO)C(O)C(O)C4O)cccc31)c1cccc(O[C@@H]3OC(CO)C(O)C(O)C3O)c1C2=O (stereo partly drawn)	-148%[2.33 µM]	.	.	.	.	-19%
S=C(NCCN1CCOCC1)Nc1ccc(Cl)cc1	-1%[59 µM]	0%	-1%	-1%	28%	.
SMILES	G9a block	BAZ2B inh	L3MBTL1 inh-1	JMJD2A Tudor	HP1b binding inh	ME-1 prolif	others
O=C(c1ccc2c(=O)n(CC3CCCO3)c(=S)[nH]c2c1)N1CCN(c2ccccc2)CC1 (stereo not drawn)	-3%	4%	-4%	-23%	22%	.
COCCNC(=O)C(C)OC(=O)C1=Cc2ccccc2OC1 (stereo not drawn)	.	0%	9%	-9%	23%	.
COc1cc(C(=O)NCc2nc3cccnc3n2Cc2ccc(C)cc2)cc(OC)c1OC	25%[59 µM]	-1%	.	-3%	28%[57 µM]	.
Cc1cccc(NC(=O)CN2C(=O)CCc3ccccc32)c1C	-9%[59 µM]	-10%	.	3%	22%	.
Cc1c(N2C(=O)c3ccc4c5c(ccc(c35)C2=O)CC4)c(=O)n(-c2ccccc2)n1C	50µM*	56µM*	13µM*	?	?	.	L3MBTL1 inh-2=6*;AlphaScreen ctr2=1%
O=c1c(O)cccc2cc(O)c(O)c(O)c12	0.56µM*	0.79µM*	0.56µM*	0.89µM*	?	?
CC(C)(c1cc(Br)c(O)c(Br)c1)c1cc(Br)c(O)c(Br)c1	6%[0.501 µM]	56µM*	-22%	89µM*	0%	4%
COc1cccc(/C=C2/SC(=S)N(CC(=O)Nc3nccs3)C2=O)c1	.	.	.	4%	32%	.
N#C/C(=C/c1ccc(N2CCCC2)c([N+](=O)[O-])c1)c1nc2ccccc2[nH]1	11%[2.33 µM]	-5%	-7%	-12%	8%	.

Screens deposited in PubChem by National Center for Advancing Translational Sciences (NCATS).
